# Laboratory results: PubChem BioAssay (NCATS)
# “And” between values parts separate entries of the source, which are not always exact repeats. Identical values can stand only once. Inconclusive results are not listed. A call without a number means that no potency is given here. Some compounds were tested as several samples or in several runs, with calls that do not always agree. The source made the active and inactive calls. The call rests on the fitted dose curve; in most records, active means well fitted curve in the direction sought with a large enough effect; inconclusive means small, poorly fitted or top-dose-only effect, or another doubt; inactive means no such curve, though single readings can be large; an effect the other way counts as inactive or inconclusive.
# Experiments:
# TAB165 = test: qHTS profiling for inhibitors of Plasmodium falciparum proliferation (AID 504749); further: nearly all actives have a fitted effect of over 60% in size; details: P. falciparum in erythrocytes, SYBR Green DNA, 72 h; series mostly up to 28.7 µM
# How it was run: (§1)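 SYBR Green fluorescence of parasite DNA, read after lysis and overnight dark incubation, measured growth over 72 h in erythrocyte culture at 0.3% parasitemia and 2.5% hematocrit. Data normalised to DMSO and 0.29 uM artemisinin, with plate-drift correction.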
# W2 = test: as above; details: P. falciparum in erythrocytes, SYBR Green DNA, 72 h; series mostly up to 28.7 µM
# How it was run: as §1
# CRL-7250 [1] = test: Cytotoxic Profiling of Annotated Libraries Using Quantitative High-Throughput Screening (AID 1296008); details: Five cell lines viability, CellTiter-Glo ATP luminescence, 48-72 h; max response: stronger effect = lower value; further: nearly all actives have a fitted effect of over 60% in size
# How it was run: (§2)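 Cytotoxicity was measured as CellTiter-Glo ATP luminescence, read after 10 min at room temperature. Compound treatment of the cells lasted 48 or 72 hr at 37 degrees Celsius in a qHTS format.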
# HaCat [2] = test: as above; details: Five cell lines viability, CellTiter-Glo ATP luminescence, 48-72 h; max response: stronger effect = lower value
# How it was run: as §2
# KB-3-1 = test: as above; details: Five cell lines viability, CellTiter-Glo ATP luminescence, 48-72 h; max response: stronger effect = lower value
# How it was run: as §2
# NIH3T3 [3] = test: as above; details: Five cell lines viability, CellTiter-Glo ATP luminescence, 48-72 h; max response: stronger effect = lower value
# How it was run: as §2
# HACAT [4] = test: qHTS assay to identify novel small-molecules to repurpose for Merkel cell carcinoma treatment (AID 1296009); details: MCC and control cell lines, CellTiter-Glo viability, 72 h; at 44.8 µM (top of the series) unless noted; further: nearly all actives have a fitted effect of over 60% in size
# How it was run: (§3)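 Cell viability, measured as CellTiter-Glo luminescence, was normalized between DMSO and no-cell wells. The cells had been exposed to 8- or 11-point compound dilutions for 72 hr at 37 degree celsius.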
# MCC-13 = test: as above; details: MCC and control cell lines, CellTiter-Glo viability, 72 h; series mostly up to 46 µM
# How it was run: as §3
# MKL-1 = test: as above; details: MCC and control cell lines, CellTiter-Glo viability, 72 h; series mostly up to 46 µM
# How it was run: as §3
# MKL-2 = test: as above; details: MCC and control cell lines, CellTiter-Glo viability, 72 h; series mostly up to 46 µM
# How it was run: as §3
# NIH3T3 [5] = test: as above; details: MCC and control cell lines, CellTiter-Glo viability, 72 h; at 44.8 µM (top of the series) unless noted
# How it was run: as §3
# UISO = test: as above; details: MCC and control cell lines, CellTiter-Glo viability, 72 h; series mostly up to 46 µM
# How it was run: as §3
# WaGa = test: as above; details: MCC and control cell lines, CellTiter-Glo viability, 72 h; series mostly up to 46 µM
# How it was run: as §3
# C33A = test: Primary qHTS to identify gynecologic anti-cancer compounds using libraries of approved drugs and bioactive compounds (AID 1345084); details: Gynecologic cancer cell panel viability, ATPlite luminescence, 48 h; series mostly up to 57.5 µM; further: nearly all actives have a fitted effect of over 55% in size
# How it was run: (§4)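 Cells, 1,000 per well, were allowed to settle for 16 h at 37 C before compound addition. Five concentrations were tested for 48 h, and viability was read by ATPlite luminescence after 15 min at room temperature.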
# CAOV3 = test: as above; details: Gynecologic cancer cell panel viability, ATPlite luminescence, 48 h; series mostly up to 57.5 µM
# How it was run: as §4
# CASKI = test: as above; details: Gynecologic cancer cell panel viability, ATPlite luminescence, 48 h; series mostly up to 57.5 µM
# How it was run: as §4
# HEK293 = test: Cytotoxic Profiling of Annotated Libraries Using Quantitative High-Throughput Screening (AID 1296008); details: Five cell lines viability, CellTiter-Glo ATP luminescence, 48-72 h; max response: stronger effect = lower value; further: nearly all actives have a fitted effect of over 60% in size
# How it was run: as §2
# MCC-26 = test: qHTS assay to identify novel small-molecules to repurpose for Merkel cell carcinoma treatment (AID 1296009); details: MCC and control cell lines, CellTiter-Glo viability, 72 h; series mostly up to 46 µM; further: nearly all actives have a fitted effect of over 60% in size
# How it was run: as §3
# CRL-7250 [6] = test: as above; details: MCC and control cell lines, CellTiter-Glo viability, 72 h; series mostly up to 44.8 µM
# How it was run: as §3
# HEK293T = test: as above; details: MCC and control cell lines, CellTiter-Glo viability, 72 h; at 44.8 µM (top of the series)
# How it was run: as §3
# Potency means the concentration at half of the fitted maximal effect.
smiles,measurement,setting,value
O=C(NC(O)C(Cl)(Cl)Cl)NC(O)C(Cl)(Cl)Cl (stereo not given),Potency,TAB165,inactive
same,Potency,W2,inactive
same,max response,CRL-7250 [1],1.53% (inactive)
same,outcome,HaCat [2],inactive
same,max response,KB-3-1,2.53% (inactive)
same,outcome,NIH3T3 [3],inactive
same,outcome,HACAT [4],inactive
same,Potency,MCC-13,inactive
same,Potency,MKL-1,inactive
same,Potency,MKL-2,inactive
same,outcome,NIH3T3 [5],inactive
same,Potency,UISO,inactive
same,Potency,WaGa,inactive
same,Potency,C33A,inactive
same,Potency,CAOV3,inactive
same,Potency,CASKI,inactive
C[C@H]1O[C@@H](O[C@H]2[C@@H](O)C[C@H](O[C@H]3[C@@H](O)C[C@H](O[C@H]4CC[C@@]5(C)[C@H](CC[C@@H]6[C@@H]5CC[C@]5(C)[C@@H](C7=CC(=O)OC7)CC[C@]65O)C4)O[C@@H]3C)O[C@@H]2C)C[C@H](O)[C@@H]1O,Potency,CRL-7250 [1],33.5 nM (active) and 48.5 nM (active)
same,Potency,HEK293,53.1 nM (active) and 61.1 nM (active)
same,Potency,HaCat [2],0.266 µM (active)
same,Potency,KB-3-1,73.1 nM (active) and 137 nM (active)
same,max response,NIH3T3 [3],-6.15% (inactive)
same,Potency,MCC-26,0.0422 µM (active)
same,Potency,MKL-1,0.0473 µM (active)
same,Potency,MKL-2,0.0237 µM (active)
same,Potency,WaGa,0.0211 µM (active)
same,Potency,C33A,100 nM (active) and 89.1 nM (active)
same,Potency,CAOV3,316 nM (active) and 282 nM (active)
same,Potency,CASKI,398 nM (active) and 794 nM (active)
CC(O)(CS(=O)(=O)c1ccc(F)cc1)C(=O)Nc1ccc(C#N)c(C(F)(F)F)c1 (stereo not given),outcome,CRL-7250 [1],inactive
same,outcome,HaCat [2],inactive
same,max response,KB-3-1,4.8% (inactive) and -10.6% (inactive)
same,max response,NIH3T3 [3],2.23% (inactive)
same,outcome,NIH3T3 [3],inactive
same,outcome,CRL-7250 [6],inactive
same,outcome,HACAT [4],inactive
same,Potency,MKL-2,4.18 µM (active)
same,outcome,NIH3T3 [5],inactive
same,Potency,WaGa,8.33 µM (active)
same,Potency,C33A,inactive
same,Potency,CAOV3,inactive
same,Potency,CASKI,inactive
Cc1sc2c(c1C)C(c1ccc(Cl)cc1)=N[C@@H](CC(=O)OC(C)(C)C)c1nnc(C)n1-2,Potency,CRL-7250 [1],372 nM (active)
same,Potency,HEK293,526 nM (active)
same,Potency,MKL-1,5.9 µM (active)
same,Potency,MKL-2,0.264 µM (active)
same,Potency,WaGa,2.35 µM (active)
CCC(COC(=O)c1cc(OC)c(OC)c(OC)c1)(c1ccccc1)N(C)C (stereo not given),Potency,W2,6.75 µM (active)
same,max response,CRL-7250 [1],-3.97% (inactive)
same,outcome,HaCat [2],inactive
same,max response,KB-3-1,3.84% (inactive)
same,outcome,NIH3T3 [3],inactive
same,outcome,HACAT [4],inactive
same,Potency,MCC-13,inactive
same,Potency,MCC-26,inactive
same,Potency,MKL-1,inactive
same,Potency,MKL-2,inactive
same,outcome,NIH3T3 [5],inactive
same,Potency,UISO,inactive
same,Potency,WaGa,inactive
same,Potency,C33A,inactive
same,Potency,CAOV3,inactive
same,Potency,CASKI,inactive
NCC1(CC(=O)O)CCCCC1,Potency,TAB165,inactive
same,Potency,W2,inactive
same,max response,CRL-7250 [1],-5.5% (inactive) and -5.6% (inactive)
same,outcome,HaCat [2],inactive
same,max response,KB-3-1,-11.6% (inactive) and 17.1% (inactive)
same,max response,NIH3T3 [3],-2.27% (inactive) and -4.04% (inactive)
same,outcome,HACAT [4],inactive
same,outcome,HEK293T,inactive
same,Potency,MCC-13,inactive
same,Potency,MCC-26,inactive
same,Potency,MKL-1,inactive
same,Potency,MKL-2,inactive
same,Potency,UISO,inactive
same,Potency,WaGa,inactive
same,Potency,C33A,inactive
same,Potency,CAOV3,inactive
same,Potency,CASKI,inactive
CCN(CC)CCCC(C)Nc1ccnc2cc(Cl)ccc12 (stereo not given),outcome,CRL-7250 [6],inactive [at 9.27 µM]
Oc1cc(Cl)ccc1Oc1ccc(Cl)cc1Cl,Potency,TAB165,3.55 µM (active)
same,Potency,W2,3.38 µM (active)
same,Potency,CRL-7250 [1],39400 nM (active)
same,max response,KB-3-1,3.49% (inactive)
same,Potency,MCC-13,44.2 µM (active) and inactive
same,Potency,MKL-2,24.8 µM (active)
same,Potency,UISO,44.2 µM (active)
same,Potency,WaGa,55.6 µM (active)
same,Potency,C33A,28.2 µM (active) and inactive
same,Potency,CAOV3,inactive
same,Potency,CASKI,39.8 µM (active) and inactive
NC12CC3CC(CC(C3)C1)C2,outcome,CRL-7250 [6],inactive
CCN(CCO)CCCC(C)Nc1ccnc2cc(Cl)ccc12 (stereo not given),outcome,CRL-7250 [6],inactive [at 4.96 µM]
CN1C[C@H](CNC(=O)OCc2ccccc2)C[C@@H]2c3cccc4c3c(cn4C)C[C@H]21,Potency,TAB165,10 µM (active)
same,Potency,W2,4.78 µM (active)
same,max response,HaCat [2],-40.8% (inactive)
same,max response,KB-3-1,-8.28% (inactive)
same,Potency,MCC-13,inactive
same,Potency,MCC-26,inactive
same,Potency,C33A,inactive
same,Potency,CASKI,inactive
CC(=O)Nc1cc([As](=O)(O)O)ccc1O,Potency,TAB165,inactive
same,Potency,W2,inactive
same,max response,CRL-7250 [1],-3.67% (inactive)
same,max response,HaCat [2],-14.2% (inactive)
same,max response,KB-3-1,5.7% (inactive)
same,outcome,NIH3T3 [3],inactive
same,Potency,MCC-13,inactive
same,Potency,MCC-26,inactive
same,Potency,MKL-1,inactive
same,Potency,MKL-2,inactive
same,outcome,NIH3T3 [5],inactive
same,Potency,UISO,inactive
same,Potency,WaGa,inactive
same,Potency,C33A,inactive
same,Potency,CAOV3,inactive
same,Potency,CASKI,inactive
O=C1NCN(c2ccccc2)C12CCN(CC1COc3ccccc3O1)CC2 (stereo not given),Potency,TAB165,inactive
same,max response,CRL-7250 [1],-15.4% (inactive)
same,max response,HaCat [2],4.17% (inactive)
same,max response,KB-3-1,-9.57% (inactive)
same,max response,NIH3T3 [3],-1.57% (inactive)
same,Potency,MCC-13,inactive
same,Potency,MKL-1,inactive
same,Potency,MKL-2,inactive
same,Potency,UISO,inactive
same,Potency,WaGa,inactive
same,Potency,C33A,inactive
same,Potency,CAOV3,inactive
same,Potency,CASKI,inactive
Cc1ccc(-c2nc3ccc(C)cn3c2CC(=O)N(C)C)cc1,Potency,TAB165,inactive
same,Potency,W2,inactive
same,max response,CRL-7250 [1],3.97% (inactive)
same,max response,HaCat [2],-0.388% (inactive)
same,max response,KB-3-1,2.97% (inactive)
same,max response,NIH3T3 [3],-7.47% (inactive)
same,Potency,MCC-13,inactive
same,Potency,MKL-1,inactive
same,Potency,MKL-2,inactive
same,Potency,UISO,inactive
same,Potency,WaGa,inactive
same,Potency,C33A,inactive
same,Potency,CAOV3,inactive
same,Potency,CASKI,inactive
O=C(O)P(=O)(O)O,max response,KB-3-1,-7.16% (inactive)
same,outcome,CRL-7250 [6],inactive
COc1ccc2c(c1OC)CN1CCc3cc4c(cc3C1C2)OCO4 (stereo not given),Potency,HEK293,9.44 µM (active) and 935 nM (active)
same,max response,HaCat [2],1.37% (inactive)
same,outcome,HaCat [2],inactive
same,max response,KB-3-1,-7.53% (inactive) and -10% (inactive)
same,max response,NIH3T3 [3],-8.93% (inactive)
same,outcome,HACAT [4],inactive
same,Potency,MCC-13,inactive
same,Potency,MCC-26,inactive
same,Potency,MKL-1,11.9 µM (active)
same,Potency,MKL-2,20.9 µM (active)
same,Potency,WaGa,16.6 µM (active)
same,Potency,CAOV3,inactive
C=C1C[C@@H]2[C@H](CC[C@]3(C)C(=O)CC[C@@H]23)[C@@]2(C)C=CC(=O)C=C12,max response,KB-3-1,-16.4% (inactive)
same,Potency,MCC-13,inactive
same,Potency,MKL-2,13.3 µM (active)
same,Potency,UISO,inactive
same,Potency,C33A,inactive
same,Potency,CASKI,inactive
Cc1cnc(C(=O)NCCc2ccc(S(=O)(=O)NC(=O)NC3CCCCC3)cc2)cn1,outcome,CRL-7250 [6],inactive
